HTR5A ag ctr – HTR5A agonists in luminescence cell assay, primary screen, counter-screen for OPRM1-OPRD1 heterodimer agonist project, full-deck HTS. 5-hydroxytryptamine receptor 5A (Homo sapiens), P47898. cell-based. activation, % at 9.3 µM. 0.61% of 340,000 active. AID 504692, 2011; in the data active = activation mostly above about 9.5%, no sharp cut-off; inactive = mostly below about 7.6%
Yeast superoxide – reduction of superoxide in aged yeast, primary screen, HTS | 0.18% of 330,000 active | AID 2690, 2010 | superoxide response (% of plate mean), % at 10 µM | S. cerevisiae aged cells, superoxide DHE fluorescence; stronger effect = lower value;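 active = superoxide response under a set limit, about three screen SD below normal, cut at about 65% in these data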;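 also: yeast aged for seven days with compound at 30 °C before DHE staining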
OPRM1-OPRD1 inv – inverse agonists of MOR-DOR heterodimerization, primary screen, cell-based, luminescence. Mu-type opioid receptor (Homo sapiens) + Delta-type opioid receptor (Homo sapiens), …. cell-based MOR-DOR heterodimer luminescence, inverse agonism. inhibition, % at 9.3 µM. 0.21% of 340,000 active. AID 504357, 2011; in the data active = inhibition above about 22%, passing the limit was not always enough
Target sequence (P35372 whole entry, looked up): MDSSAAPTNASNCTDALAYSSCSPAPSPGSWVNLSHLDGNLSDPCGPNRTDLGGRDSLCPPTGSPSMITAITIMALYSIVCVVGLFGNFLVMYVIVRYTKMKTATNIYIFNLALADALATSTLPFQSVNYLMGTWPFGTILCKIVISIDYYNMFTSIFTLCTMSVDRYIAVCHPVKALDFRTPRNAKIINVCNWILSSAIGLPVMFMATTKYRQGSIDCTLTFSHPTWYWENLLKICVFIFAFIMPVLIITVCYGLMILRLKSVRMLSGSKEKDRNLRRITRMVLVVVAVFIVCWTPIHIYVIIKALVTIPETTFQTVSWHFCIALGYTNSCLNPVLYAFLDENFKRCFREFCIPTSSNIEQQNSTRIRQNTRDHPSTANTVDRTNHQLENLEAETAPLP
Target sequence (P41143 whole entry, looked up): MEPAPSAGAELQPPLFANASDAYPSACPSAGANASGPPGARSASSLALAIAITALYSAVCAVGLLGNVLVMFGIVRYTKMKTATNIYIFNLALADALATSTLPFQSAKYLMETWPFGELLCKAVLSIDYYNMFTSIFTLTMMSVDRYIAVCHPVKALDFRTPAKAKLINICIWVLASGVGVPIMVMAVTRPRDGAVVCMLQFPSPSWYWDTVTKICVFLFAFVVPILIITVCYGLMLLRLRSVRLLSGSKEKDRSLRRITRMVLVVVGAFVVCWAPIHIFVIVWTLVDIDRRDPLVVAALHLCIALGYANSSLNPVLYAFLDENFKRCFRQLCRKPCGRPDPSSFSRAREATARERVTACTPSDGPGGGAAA
HTR5A inv ctr – HTR5A inverse agonists in luminescence cell assay, primary screen, counter-screen for OPRM1-OPRD1 heterodimer inverse agonist project, full-deck HTS; 5-hydroxytryptamine receptor 5A (Homo sapiens), P47898; HTR5A cell line, inverse agonism; inhibition, % at 9.3 µM; 0.083% of 340,000 active; AID 504634, 2011; in the data active = inhibition mostly above about 23%, no sharp cut-off; inactive = mostly below about 18%
PvdQ inh – P. aeruginosa PvdQ acylase inhibitors, primary screen, biochemical, fluorescence, plate reader and imaging, single point. purified PvdQ acylase. 0.063% of 340,000 active. inhibition, % at 10 µM. PvdQ acylase [Pseudomonas aeruginosa LESB58]; in the data active = inhibition above about 30%, passing the limit was not always enough
OPRM1-OPRD1 ag – agonists of OPRM1-OPRD1 heterodimerization, primary screen, cell-based, luminescence; cells; activation, % at 9.3 µM; 0.3% of 340,000 active; AID 504326, 2011; in the data active = activation above about 18%
CR mimetic CP – superoxide lowering in aged yeast cells, confirmation, cherry picked compounds | shares compounds with Yeast superoxide | 1% of 850 active | S. cerevisiae aging, superoxide DHE fluorescence; stronger effect = lower value | superoxide response (% of plate), % at 10 µM;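 active = superoxide signal below 65% of the plate average of sample wells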;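 also: cells aged with compound for 7 days at 30 degrees C before staining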
DHE fluor count – DHE quenching or ROS scavenging interference in aged yeast, artefact control for yeast caloric restriction mimetic project, S. cerevisiae BY4741, flow cytometry | shares compounds with Yeast superoxide | 850 tested, under 10 active | AID 435000, 2010 | DHE fluorescence; stronger effect = lower value | fluorescence response, % at 10 µM;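 active = fluorescence response below 15%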;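 also: lower means stronger quenching of DHE signal or ROS scavenging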
Large screens that a line does not name were inactive (follow-up assays come after a bar, where shown). A selection: hits, their analogues and other compounds. The true share with any hit is near 1.3%.

COc1ccc(NCc2ccsc2)cc1	none
CCN1C(=O)CC(N2CCC(C(=O)OC)CC2)C1=O (stereo unspecified)	none
N#CC(c1nc2ccccc2nc1N1CCCC1)S(=O)(=O)c1ccccc1 (stereo unspecified)	Yeast superoxide 63 | CR mimetic CP inactive | DHE fluor count inactive
Cc1cccc(-c2cc3nc(-c4ccccc4)cc(=O)n3[nH]2)c1	none | CR mimetic CP inactive | DHE fluor count inactive
CSc1ccc(-c2c(C#N)c(N)nc3c2CCCC3)cc1	Yeast superoxide 64 | CR mimetic CP inactive | DHE fluor count inactive
COc1ccc(CCNC(=O)CCNS(=O)(=O)c2cccc(Cl)c2)cc1OC	Yeast superoxide 59 | CR mimetic CP inactive | DHE fluor count inactive
CNc1ccc(C(=O)OCC(=O)NCc2ccc3c(c2)OCO3)cc1[N+](=O)[O-]	none
c1ccc(-n2ncc3c(NCc4ccco4)ncnc32)cc1	none | CR mimetic CP inactive | DHE fluor count inactive
Cn1c(SCC(=O)Nc2ccc(NC(=O)c3cccc(F)c3)cc2)nnc1-c1ccncc1	none
Cc1cc([N+](=O)[O-])nn1Cc1noc(C(=O)NCCc2ccccn2)n1	none
COCCn1c(SCC(=O)Nc2ccc(NC(C)=O)cc2)nc2ccccc2c1=O	Yeast superoxide 51 | CR mimetic CP inactive | DHE fluor count inactive
CCOc1ccc(-c2nnc(NC(=O)Cc3ccc(OC)cc3)o2)cc1	none
Cc1cccn2c(=O)c3cc(C(=O)NCc4ccco4)c(=N)n(C(C)C)c3nc12	Yeast superoxide 64 | CR mimetic CP inactive | DHE fluor count inactive
Cc1ccc(NC(=O)c2ccc(CNS(=O)(=O)c3cccc(C(F)(F)F)c3)cc2)cc1	none
Cc1cccc(NC(=O)c2nc[nH]c2C(=O)N[C@@H](CC(C)C)C(=O)OCc2ccccc2)c1	Yeast superoxide 63 | CR mimetic CP inactive | DHE fluor count inactive
Cn1c2ccccc2c(=O)c2c(=O)n(C3CCCCCC3)c(C3CCCCC3)nc21	none (no result: Yeast superoxide)
CN(CC(=O)Nc1ccc(Cl)cc1)CC(=O)Nc1cccc(Br)c1	none
CN1C2CCC1CC(NS(=O)(=O)c1ccc(C#N)cc1)C2 (stereo unspecified)	none
Fc1ccc(-c2cc(C(F)(F)C(F)F)[nH]n2)cc1	none (no result: HTR5A ag ctr, OPRM1-OPRD1 inv, HTR5A inv ctr, PvdQ inh, OPRM1-OPRD1 ag)
CC1CCCC(NC(=O)Cn2c(Cl)nc3c2c(=O)n(C)c(=O)n3C)C1C (stereo unspecified)	none (no result: HTR5A ag ctr, OPRM1-OPRD1 inv, HTR5A inv ctr, OPRM1-OPRD1 ag)
O=C(CCNC(=O)c1ccc(Br)cc1)OCc1ccccc1Cl	Yeast superoxide 63 | CR mimetic CP inactive | DHE fluor count inactive
COc1cc(NC(=O)c2ccccc2)ccc1NC(=O)c1cc2ccccc2o1	none
COc1ccc(OCc2nc3c4c(ncn3n2)-c2ccccc2CC42CCCC2)cc1	none
O=C(CN1CCN(c2ccccn2)CC1)Nc1ccc(F)cc1F	none | CR mimetic CP inactive | DHE fluor count inactive
CC1(C)C(c2ccccc2)=NC(c2ccccc2)N1O (stereo unspecified)	none
CC(C)(C)c1ccc(/C=N/OCC(=O)NCc2ccc(F)cc2)cc1	Yeast superoxide 62 | CR mimetic CP inactive | DHE fluor count inactive
Cc1cc2ccccn2c1C(=O)c1ccccc1F	Yeast superoxide 62 | CR mimetic CP inactive | DHE fluor count inactive
COc1ccc(NC(=O)CN(C)C(=O)C2CC(=O)N(c3ccc4c(c3)OCCO4)C2)cc1 (stereo unspecified)	none
O=C(NCCS(=O)(=O)N1CCN(Cc2ccccc2)CC1)c1ccccc1	none
Cc1cc(C(=O)COc2cccnc2[N+](=O)[O-])c(C)n1-c1ccccc1	Yeast superoxide 58 | CR mimetic CP inactive | DHE fluor count inactive
CCN1C(=NCC(C)C)N[C@@H](c2cccc(F)c2)C(C(=O)OC)=C1C	none

Compound activity from PubChem.
